Positions count from the first letter of the chain named. In all, about 24,000 sequences were measured (“enrichment r”: median about 0.99, highest 2% from about 3.7 on). This is one part of a sample in which the highest values are shown more often than they occur.
T1: UNK ZnF1-3 (human, UniProt Q9C0B0 31-174)
T1 sequence: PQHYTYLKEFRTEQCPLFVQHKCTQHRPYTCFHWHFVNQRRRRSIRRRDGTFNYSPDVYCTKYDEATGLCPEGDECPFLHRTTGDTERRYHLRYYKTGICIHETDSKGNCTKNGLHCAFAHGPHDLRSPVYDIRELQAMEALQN

B1: 29117783_29124966_335_CDS_ENSG00000163811_ENST00000407426|human|control|control (ssRNA)
RNA: GGGAGUUCUACAGUCCGACGAUCUUUUACUGUGCUGUAUAAUAAAAUGCUACCAACUGCUGUGCCAAGAGCCAAUAAGUCAGUCUGGUUACUCAUUCCUACAGCUUCUGAUUUCCUUUUUUUCCUCUGGGGACUUUCCUUGGCCAACAGAGGAUUGAGCAUCA
B2: chr7:141450121:141450122:+_ENSG00000106028_ENST00000265304|hu_mus|hu_hu_hu_mus_True|18_38 (ssRNA)
RNA: GGGAGUUCUACAGUCCGACGAUCUCAUCCGUUCUAUGCCUUUUCUUUUGUCUGGUCACUCAGAAAUAUAAUGUUAUCAGCUAUGAUUGUUGUUGCUUGUCGCCUCACAUUGUUUUUAUCCAUGUAUUCGCCAUAGUCCACUUUCAACAGAGGAUUGAGCAUCA
B3: chr4:115894766:115894767:+_ENSMUSG00000028698_ENSMUST00000030464|mus_hu|mus_mus_mus_hu_True|18_98 (ssRNA)
RNA: GGGAGUUCUACAGUCCGACGAUCUUCCACACGGAAAGUACUUGGGGGUUUUCCAACGGCCAGUACCAGUCCGGCCAAACUACCCGAACAGGGUCCUCCCCCUCUCUCCUACAGAACUAAAGCACCCGCCCCCGAACUUUCAAGCAACAGAGGAUUGAGCAUCA
B4: chr7:140404665:140404666:+_ENSG00000090266_ENST00000247866|hu_hu|hu_hu_hu_mus_False|1_108 (ssRNA)
RNA: GGGAGUUCUACAGUCCGACGAUCUGCGUACAGAGUGCCAGAGAGUUUACAGUGUCAGUCCUCGUCAUCAGGAGGGAUUCCCAGUUCUUCAUCUGUCCACUGUGAAGGAUCUGGAUAUGAAAAGUGACCCAGCACAGCUUCUGACAACAGAGGAUUGAGCAUCA
B5: chr1:39494447:39494448:+_ENSG00000168653_ENST00000372967|hu_mus|hu_hu_hu_mus_False|78_108 (ssRNA)
RNA: GGGAGUUCUACAGUCCGACGAUCGCAUCGACCAGCCUUCUUAUAGGGCUGUUCUGCACUCUGGAUUAUAAAGUGCCGGUCCAGGCUGAUGCCCAGCUUUUUCUGUAUGUCAAGGAAAGGCAUGGCUCUGCAGUGCCCUUGUCACAACAGAGGAUUGAGCAUCA
B6: 114145877_114145997_1367_3pUTR_ENSMUSG00000033545_ENSMUST00000095176|mouse|control|control (ssRNA)
RNA: GGGAGUUCUACAGUCCGACGAUCUUUGCAGUGGACAAUGUCUGUUCCACAGGCCACUACUUAGUGAUUCUUCCCUUUCAGAACCGAGUCUCUGAGAGGUGAGGGAGGUGAGGCUGCUGUAGAGCCUGGCUGGGGGCGCCUCUGCAACAGAGGAUUGAGCAUCA
B7: chr7:130337358:130337359:+_ENSMUSG00000052707_ENSMUST00000094053|mus_mus|FALSE|FALSE (ssRNA)
RNA: GGGAGUUCUACAGUCCGACGAUCACAAGAUUUUUUGACCGGGGAACUGGUUUCCUGAGAACCAUGCUCUUUGAUUUAGGACAGGAAUAGAAAACAGAAGAACAUGGCCAACUGCUGCUCUUUUCCCAGAGAUAGAAGCGUCUUCAACAGAGGAUUGAGCAUCA
B8: chr2:165877891:165877892:+_ENSMUSG00000027678_ENSMUST00000088095|mus_mus|motif|central (ssRNA)
RNA: GGGAGUUCUACAGUCCGACGAUCGAACCUCUGGAUACAUCUUCGGAUUAUGUCUUCAAAGCCAGGCCUCAUGGAAGAUCGGAGUGAGUUUGUAUCUAUAUUGACAACCUUUCCGGAAAGGUCAUGUCUGGUAAUAAAGCUCUCCAACAGAGGAUUGAGCAUCA
B9: chr3:32586495:32586496:-_ENSG00000144635_ENST00000273130|hu_hu|FALSE|FALSE (ssRNA)
RNA: GGGAGUUCUACAGUCCGACGAUCUUUCUGUAAAGAAUCCAAAGCAGUCCAAGGCUUUGACAUGUCAACAACCAGCAUAACUAGAGUAUCCUUCAGAGAUACGGCAUCCAGUGAAAAUUUAAGGAGGCCUUUGUGAUAUAGGUCCAACAGAGGAUUGAGCAUCA
B10: chr13:100193591:100193592:-_ENSMUSG00000052727_ENSMUST00000064762|mus_mus|FALSE|FALSE (ssRNA)
RNA: GGGAGUUCUACAGUCCGACGAUCUUAAACCCUCAGAGUAAAAGAGCAGUGCGAAACAUACGCUUUACAGACGAAAAUAAACUAAAAUGUAAAUUUUGAAAUAAAUAACUAACAUAGAAAAUAAAAUGAGGUCAUUGUUCACUACAACAGAGGAUUGAGCAUCA
B11: chr19:7500544:7500545:-_ENSMUSG00000024758_ENSMUST00000025667|mus_mus|FALSE|FALSE (ssRNA)
RNA: GGGAGUUCUACAGUCCGACGAUCACAGACACGUACACAAUUUCAUUAGUAAUUUUUUCAUCUCUACGAGUCUUUGUUUAAAAAAACAAAACCGAAAAAACCCUCUCAUGUAACACAGAAACCUUUCCAAUUAUUUUAACACAGCAACAGAGGAUUGAGCAUCA
B12: chr13:100193591:100193592:-_ENSMUSG00000052727_ENSMUST00000064762|mus_mus|motif|central (ssRNA)
RNA: B10 RNA with U82G, A83G
B13: 44559432_44560298_1111_3pUTR_ENSMUSG00000032096_ENSMUST00000034607|mouse|control|control (ssRNA)
RNA: GGGAGUUCUACAGUCCGACGAUCACAUUUGGAUGCGUCUGUAGCUGCACCCCUUUCUUAUCUUCAUUUUCUACAUGAAGACGAAUCCGGCCAAAUUUGUCAUCUGAGAUCCUAAGCAUGAUCAUGCCAUGCAACUCCAUAUUCCAACAGAGGAUUGAGCAUCA
B14: chr15:55677894:55677895:-_ENSG00000260916_ENST00000569205|hu_mus|motif|central (ssRNA)
RNA: GGGAGUUCUACAGUCCGACGAUCGGAACAUUCUAGAGUCAGUCCACAGUUGUCACUGGCUGUGGCAGAAUUCACGAUCUCGGUAUCAGAACCCUCAUGAUUGAUGACAGUCCAGCCACAAGAUGAGUCGCUGUCGCUGGAACUCAACAGAGGAUUGAGCAUCA
B15: chr5:133537698:133537699:-_ENSG00000113575_ENST00000481195|hu_mus|FALSE|FALSE (ssRNA)
RNA: GGGAGUUCUACAGUCCGACGAUCGCUCUCGUGAUUCCCUCGGAGUAUGGUGAUGCGCUCUCGGUAACGAACCUUAAGAGCUACAAGCAGUGUAACUGUUUCAACAGAGUAAUAUCCUCUGUCCACAUAGUCUCCCAUAAACAGCAACAGAGGAUUGAGCAUCA
B16: chr7:129114946:129114947:-_ENSMUSG00000034951_ENSMUST00000057576|mus_hu|motif|central (ssRNA)
RNA: GGGAGUUCUACAGUCCGACGAUCAUCAACAAGCAUCAUUAAGCUGUUCUGCAUACCUGUUAGCUUGGCAGAAAUCACAGCGGUGUCCUGAGUCUUAAAUGUCUCCUCAAUAUCGGCGCUCAACGUGCUCCACUUAUCUGCUUCCAACAGAGGAUUGAGCAUCA
B17: chr2:179515052:179515053:+_ENSMUSG00000000305_ENSMUST00000000314|mus_hu|mus_mus_mus_hu_False|28_108 (ssRNA)
RNA: GGGAGUUCUACAGUCCGACGAUCGCUUUCCCGCGCAGUCACCGUGAACGCCACCUGCUCGGAGGGGACCUGCAGCUCCCGGGUGGCGAAGACUGUCCCAUCUGCCCCGACUUUGAAGUCCAUGCUGUUGGUCUCAUAUUGUGUCAACAGAGGAUUGAGCAUCA
B18: chr22:38881817:38881818:-_ENSG00000100201_ENST00000396821|hu_mus|FALSE|FALSE (ssRNA)
RNA: GGGAGUUCUACAGUCCGACGAUCUAAUUAUAGACUGGAUCUUUUGGGUGGGCAGAAGAAACCUGGCAGUGAAAUUUUAACUAUCUGCAUUAAAAAAAGAUAAACCGUAAUGGUUGAGAAAAGAAAAAAUAAAAAUGAAAAGGUCAACAGAGGAUUGAGCAUCA
B19: chr22:38881817:38881818:-_ENSG00000100201_ENST00000396821|hu_mus|motif|central (ssRNA)
RNA: B18 RNA with U81G, A82G
B20: 110384571_110384691_763_CDS_ENSG00000138802_ENST00000265175|human|control|control (ssRNA)
RNA: GGGAGUUCUACAGUCCGACGAUCUCCUGAAAGACUUUGCUGCUGGUGGUGCUGUUGUGAUGGUAGAGGUGGAAGUGGCGAUGGAUGGCUGAUAGCUGUAUUUUGACCAGAGAAUGAAUUAUCUUUAACUGGCCUAACAGUCGGCAACAGAGGAUUGAGCAUCA
B21: chr1:109605286:109605287:-_ENSG00000197780_ENST00000461096|hu_mus|hu_hu_hu_mus_True|58_108 (ssRNA)
RNA: GGGAGUUCUACAGUCCGACGAUCAAGAACAAUAACAACAUUCAGUAACCUCUUUAAAUGCAAUUAUCCUUAUUAUAAACUAAGGGCAAUAAUAAUUUAAUACCGUAAGUGAACUACACACAAAGCCUGAACCGCGAAAAUGGUCAACAGAGGAUUGAGCAUCA
B22: 65775431_65775551_264_CDS_ENSG00000116675_ENST00000371069|human|control|control (ssRNA)
RNA: GGGAGUUCUACAGUCCGACGAUCCACUCUCUGCUUGCCGCCAACCCCGCCGCUUCCCGCACUUAAGUCCCCGUUACUGUCCACCAGCUGCAAAGAUUCAUAACCAUCGUUGCUGGUCUUUUUCCGGUAGCUCCCGAGGAGGCUCAACAGAGGAUUGAGCAUCA

The binders below were run against T1, UNK ZnF1-3 (assay: nsRBNS (natural sequence RNA bind-n-seq); RBNS binding buffer (assumed for nsRBNS): 25 mM Tris pH 7.5, 150 mM KCl, 3 mM MgCl2, 0.01% Triton X-100, 500 ug/ml BSA, 20 U/ml SUPERase-In, 4 C; UNK is unkempt and MSI1 is Musashi-1; names of the RNAs are library labels; protein concentration not given here; high values mean tight binding).
B1 showed a binding signal of 0.828 enrichment R. B2 showed a binding signal of 0.364 enrichment R. For B3, the binding signal was 1.44 enrichment R. Binder B4 has a binding signal of 1.16 enrichment R. Binder B5 has a binding signal of 1 enrichment R. B6 gave a binding signal of 0.695 enrichment R. Binder B7 has a binding signal of 0.987 enrichment R. In the case of B8, the binding signal is reported as 0.788 enrichment R. Binder B9 has a binding signal of 1.74 enrichment R. For B10, the binding signal was 5.86 enrichment R. For B11, the binding signal was 1.21 enrichment R. B12 gave a binding signal of 4.73 enrichment R. For B13, the binding signal was 0.578 enrichment R. B14 gave a binding signal of 0.495 enrichment R. In the case of B15, the binding signal is reported as 0.691 enrichment R. B16 was tested, and the binding signal was 0.781 enrichment R. In the case of B17, the binding signal is reported as 0.727 enrichment R. B18 showed a binding signal of 6.63 enrichment R. For B19, the binding signal was 8.6 enrichment R. Work on B20 yielded a binding signal of 1.16 enrichment R. For B21, the binding signal was 1.22 enrichment R. Work on B22 yielded a binding signal of 0.845 enrichment R.

— PMC12136788
